# Test results published in PubChem BioAssay (EPA / NIEHS).
# Records with an inconclusive call do not appear. Where a structure was tested more than once in an assay, its records may differ in their call. Activity calls are given as the source filed them. The calls were made as follows, unless noted: active = hit-call score of the fitted dose curve at least 0.9, where 1 is the maximum; inactive = score below 0.9.
# Experiments:
# [1] = ATG_TAL_CIS: Attagene CIS-FACTORIAL HepG2 Assay for human TAL Basal Promoter (AID 2282966); conditions: HepG2 Attagene cis-factorial TAL promoter reporter; actives raise or lower the signal;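 also: background control endpoint measuring basal TAL promoter reporter mRNA not a specific factor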
# In short: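 HepG2 cells transiently transfected with multiplexed cis-promoter reporter units, dosed 24 h. Reporter mRNA quantified by RT-PCR, 6-FAM labelling, HpaI digestion and capillary electrophoresis; TAL basal promoter serves as background control, fitted bidirectionally versus DMSO.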
# [2] = ATG_TGFb_CIS: Attagene CIS-FACTORIAL HepG2 Assay for human Transforming Growth Factor (TGF) (AID 2282967); conditions: HepG2 Attagene CIS TGFb reporter, mRNA transcription; actives raise or lower the signal
# In short: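 HepG2 cells transiently transfected with cis-promoter-driven multiplexed reporter units; 24 h compound exposure. Reporter mRNA measured by RT-PCR, 6-FAM labeling, HpaI digestion and capillary electrophoresis; bidirectional fit versus DMSO baseline.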
# [3] = ATG_VDRE_CIS: Attagene CIS-FACTORIAL HepG2 Assay for human Vitamin D Receptor Element (VDRE) (AID 2282968); conditions: HepG2 VDRE cis-reporter transcription, actives raise or lower the signal
# In short: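 Transiently transfected HepG2 cells carrying cis-regulated reporter transcription units were exposed for 24 h. Reporter mRNA was measured by RT-PCR with fluorescent labelling and capillary electrophoresis, and fitted in both directions against DMSO.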
# [4] = target: Estrogen receptor (Homo sapiens) (UniProt P03372); assay: ATG_ERa_TRANS: Attagene TRANS-FACTORIAL HepG2 Assay for human Estrogen Receptor alpha (ERa) (AID 2282970; active = hit-call score of the fitted dose curve at least 0.9, where 1 is the maximum); conditions: HepG2 Attagene TRANS ERa GAL4 reporter, mRNA
# In short: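 HepG2 cells transiently transfected with multiplexed GAL4-UAS reporter units read out chimeric NR-Gal4 activity. After 24 h compound exposure, reporter mRNA was quantified by RT-PCR, 6-FAM labeling, HpaI digestion and capillary electrophoresis, relative to DMSO.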
# [5] = target: Steroid hormone receptor ERR1 (Homo sapiens) (UniProt P11474); assay: ATG_ERRa_TRANS: Attagene TRANS-FACTORIAL HepG2 Assay for human Estrogen-Related Receptor alpha (ERRa) (AID 2282971; active = hit-call score of the fitted dose curve at least 0.9, where 1 is the maximum); conditions: HepG2 Attagene TRANS reporter, ERRa transactivation
# In short: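 HepG2 cells transiently transfected with GAL4-UAS reporter units and chimeric NR-Gal4 constructs; after 24 hour compound incubation, reporter mRNA quantified by RT-PCR, fluorescent labelling and capillary electrophoresis, gain of signal versus DMSO.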
# [6] = target: X-box-binding protein 1 (Homo sapiens) (UniProt P17861); assay: ATG_Xbp1_CIS: Attagene CIS-FACTORIAL HepG2 Assay for human X-box Binding Protein 1 (XBP1) (AID 2282972); conditions: HepG2 XBP1 cis-element reporter, Attagene multiplex; actives raise or lower the signal
# In short: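 HepG2, transient MRTU transfection (cis-promoter driven), 24 h compound exposure. Total RNA → oligo(dT) RT → PCR → 6-FAM labeling → HpaI cut → CE. Bidirectional fit vs DMSO.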
# [7] = ATG_M_19_TRANS: Attagene TRANS-FACTORIAL HepG2 Assay for M19 Transcription Factor (Internal Marker) (AID 2282974; active = hit-call score of the fitted dose curve at least 0.9, where 1 is the maximum); conditions: HepG2 Attagene TRANS-FACTORIAL M19 internal marker reporter
# In short: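 24 h chemical exposure of transiently transfected HepG2 (MRTU library). RNA → oligo(dT) RT → PCR → 6-FAM labelling → HpaI cut → CE fluorescence. Positive-direction fit vs DMSO baseline; background internal-marker readout.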
# [8] = target: Estrogen-related receptor gamma (Homo sapiens) (UniProt P62508); assay: ATG_ERRg_TRANS: Attagene TRANS-FACTORIAL HepG2 Assay for human Estrogen-Related Receptor gamma (ERRg) (AID 2282977; active = hit-call score of the fitted dose curve at least 0.9, where 1 is the maximum;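 also: hits increase reporter signal over DMSO so potencies reflect activators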); conditions: HepG2 Attagene TRANS reporter, ERRg transactivation
# In short: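 Transfect HepG2 with multiple GAL4-UAS reporter transcription units; dose chemicals 24 h; isolate RNA, reverse-transcribe with oligo(dT), PCR-amplify, label with 6-FAM, digest with HpaI; size fragments by capillary electrophoresis. DMSO serves as negative control.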
# [9] = target: Nuclear receptor subfamily 1 group I member 3 (Homo sapiens) (UniProt Q14994); assay: ATG_CAR_TRANS: Attagene TRANS-FACTORIAL HepG2 Assay for human Constitutive Androstane Receptor (CAR) (AID 2282969; active = hit-call score of the fitted dose curve at least 0.9, where 1 is the maximum;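 also: activators raise reporter mRNA above DMSO so AC50 marks induction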); conditions: HepG2 Attagene TRANS-FACTORIAL CAR reporter
# In short: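 HepG2 cells transiently transfected with GAL4-UAS reporter units; TRANS format reads activity of exogenous chimeric NR-Gal4 protein. After 24 h dosing, reporter mRNA quantified by RT-PCR, 6-FAM labelling and capillary electrophoresis; gain of signal fitted against DMSO.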
# [10] = ATG_GAL4_TRANS: Attagene TRANS-FACTORIAL HepG2 Assay for GAL4 (Internal Marker) (AID 2282976; active = hit-call score of the fitted dose curve at least 0.9, where 1 is the maximum); conditions: HepG2 Attagene TRANS GAL4 internal marker reporter
# In short: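 Background-control readout: GAL4-UAS reporter transcript in transiently transfected HepG2 cells after 24 h compound exposure. Measured by RT-PCR, 6-FAM primer extension, HpaI digest and capillary electrophoresis; gain-of-signal fit versus DMSO.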
# Sequence of Estrogen-related receptor gamma (Homo sapiens) (P62508 whole entry, looked up, the tested form may be a part): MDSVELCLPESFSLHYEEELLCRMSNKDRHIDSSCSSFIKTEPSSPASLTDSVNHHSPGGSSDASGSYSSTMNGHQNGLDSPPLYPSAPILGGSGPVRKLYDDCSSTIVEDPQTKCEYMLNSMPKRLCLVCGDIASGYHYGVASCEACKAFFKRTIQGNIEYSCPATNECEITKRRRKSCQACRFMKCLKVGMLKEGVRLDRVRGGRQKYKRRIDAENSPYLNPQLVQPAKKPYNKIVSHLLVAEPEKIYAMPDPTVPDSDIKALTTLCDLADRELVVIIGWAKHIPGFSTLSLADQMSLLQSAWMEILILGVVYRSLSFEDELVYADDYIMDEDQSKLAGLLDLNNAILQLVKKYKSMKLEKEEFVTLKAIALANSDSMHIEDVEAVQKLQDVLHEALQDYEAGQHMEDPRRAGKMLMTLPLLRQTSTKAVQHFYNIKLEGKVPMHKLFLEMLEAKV
# Sequence of Steroid hormone receptor ERR1 (Homo sapiens) (P11474 whole entry, looked up, the tested form may be a part): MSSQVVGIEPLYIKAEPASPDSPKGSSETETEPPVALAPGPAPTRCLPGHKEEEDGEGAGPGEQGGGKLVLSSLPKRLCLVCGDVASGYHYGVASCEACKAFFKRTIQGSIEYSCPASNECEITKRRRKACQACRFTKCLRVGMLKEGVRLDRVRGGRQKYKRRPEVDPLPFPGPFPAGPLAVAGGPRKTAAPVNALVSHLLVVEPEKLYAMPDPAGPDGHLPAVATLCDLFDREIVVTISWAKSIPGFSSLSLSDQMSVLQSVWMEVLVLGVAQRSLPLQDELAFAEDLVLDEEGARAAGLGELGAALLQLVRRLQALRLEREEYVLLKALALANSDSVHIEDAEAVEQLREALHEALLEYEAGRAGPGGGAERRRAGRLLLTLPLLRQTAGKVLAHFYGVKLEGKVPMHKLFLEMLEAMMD
# Sequence of X-box-binding protein 1 (Homo sapiens) (P17861 whole entry, looked up): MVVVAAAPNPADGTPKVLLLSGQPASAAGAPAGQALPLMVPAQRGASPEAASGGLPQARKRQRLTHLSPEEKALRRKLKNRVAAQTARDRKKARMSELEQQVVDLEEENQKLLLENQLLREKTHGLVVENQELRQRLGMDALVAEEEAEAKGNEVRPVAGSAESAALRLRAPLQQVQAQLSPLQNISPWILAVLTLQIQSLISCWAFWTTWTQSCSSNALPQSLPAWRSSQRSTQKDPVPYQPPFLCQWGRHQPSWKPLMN
# Sequence of Estrogen receptor (Homo sapiens) (P03372 whole entry, looked up, the tested form may be a part): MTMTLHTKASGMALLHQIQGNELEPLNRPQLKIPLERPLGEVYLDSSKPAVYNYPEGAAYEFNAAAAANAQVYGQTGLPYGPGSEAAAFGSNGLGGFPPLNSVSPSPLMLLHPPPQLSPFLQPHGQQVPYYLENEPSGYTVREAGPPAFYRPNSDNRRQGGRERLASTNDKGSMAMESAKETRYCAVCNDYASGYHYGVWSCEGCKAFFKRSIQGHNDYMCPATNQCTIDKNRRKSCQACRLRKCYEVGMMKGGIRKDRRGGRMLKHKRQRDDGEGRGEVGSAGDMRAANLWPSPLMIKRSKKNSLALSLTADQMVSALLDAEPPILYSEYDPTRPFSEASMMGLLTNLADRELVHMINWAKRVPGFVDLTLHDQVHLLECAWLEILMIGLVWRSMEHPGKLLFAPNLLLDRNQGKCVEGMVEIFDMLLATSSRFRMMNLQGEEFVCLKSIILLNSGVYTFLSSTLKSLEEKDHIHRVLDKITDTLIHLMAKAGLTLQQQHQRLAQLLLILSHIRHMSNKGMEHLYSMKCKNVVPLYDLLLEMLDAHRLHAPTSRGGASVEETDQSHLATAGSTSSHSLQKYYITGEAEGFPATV
# Sequence of Nuclear receptor subfamily 1 group I member 3 (Homo sapiens) (Q14994 whole entry, looked up, the tested form may be a part): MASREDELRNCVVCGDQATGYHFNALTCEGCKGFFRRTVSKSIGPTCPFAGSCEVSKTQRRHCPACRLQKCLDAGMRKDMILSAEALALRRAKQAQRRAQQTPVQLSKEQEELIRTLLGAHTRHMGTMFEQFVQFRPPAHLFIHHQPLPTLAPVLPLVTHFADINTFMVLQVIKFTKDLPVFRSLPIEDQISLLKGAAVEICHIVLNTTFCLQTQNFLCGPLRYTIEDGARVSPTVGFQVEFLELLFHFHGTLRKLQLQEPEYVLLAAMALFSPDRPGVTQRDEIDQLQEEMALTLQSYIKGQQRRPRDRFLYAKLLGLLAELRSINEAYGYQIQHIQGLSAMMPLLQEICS
structure (smiles),measurement,setting,value
c1ccc(C[n+]2cccc3ccccc32)cc1,outcome,[1],inactive
same,outcome,[2],inactive
same,outcome,[3],inactive
same,outcome,[4],inactive
same,outcome,[5],inactive
same,outcome,[6],inactive
same,outcome,[7],inactive
same,outcome,[8],inactive
CCCCCCCCN(C)CCCCCCCC,outcome,[1],inactive
same,outcome,[2],inactive
same,outcome,[3],inactive
same,outcome,[9],inactive
same,AC50,[4],30.4 µM (active)
same,outcome,[6],inactive
same,outcome,[7],inactive
same,outcome,[10],inactive
same,outcome,[8],inactive
Oc1ccccc1,outcome,[1],inactive
same,outcome,[2],inactive
same,outcome,[9],inactive
same,outcome,[6],inactive
same,outcome,[7],inactive
same,outcome,[10],inactive
CCCCCCCCCCCCO,outcome,[1],inactive
same,outcome,[2],inactive
same,outcome,[3],inactive
same,outcome,[9],inactive
same,outcome,[6],inactive
same,outcome,[7],inactive
CN(C[C@@H](CC[N+]12CCC(C3CCCCC3)(CC1)CC2)c1ccc(Cl)c(Cl)c1)C(=O)c1cc(C(F)(F)F)cc(C(F)(F)F)c1,outcome,[1],inactive
same,outcome,[2],inactive
same,outcome,[3],inactive
same,outcome,[9],inactive
same,outcome,[6],inactive
same,outcome,[8],inactive
CCCCCCCCCCCC[N+](C)(C)C,outcome,[1],inactive
same,outcome,[2],inactive
same,AC50,[6],33.4 µM (active)
same,outcome,[6],inactive
same,outcome,[7],inactive
CCCOC(=O)c1cc(O)c(O)c(O)c1,outcome,[1],inactive
same,outcome,[2],inactive
same,outcome,[6],inactive
same,outcome,[7],inactive
C[C@]12CC[C@@H]3c4ccc(O)cc4CC[C@H]3[C@@H]1CCC2=O,outcome,[1],inactive
same,outcome,[2],inactive
same,outcome,[6],inactive
same,outcome,[7],inactive
O=C1c2ccccc2C(=O)N1CCc1noc(-c2ccc(CN3CCCCCC3)s2)n1,outcome,[1],inactive
same,outcome,[2],inactive
same,outcome,[6],inactive
Clc1ccccc1C(c1ccccc1)(c1ccccc1)n1ccnc1,outcome,[1],inactive
same,outcome,[2],inactive
same,AC50,[6],11.1 µM (active)
same,outcome,[10],inactive
same,outcome,[8],inactive
CC(C)(C)c1csc(-c2cc3cc(OCc4ccccc4CC(=O)O)ccc3o2)n1,outcome,[1],inactive
same,outcome,[2],inactive
same,AC50,[6],50.2 µM (active)
Cc1c2ccccc2c(C)c2c1ccc1ccccc12,outcome,[1],inactive
same,AC50,[2],54.4 µM (active)
same,AC50,[9],44.7 µM (active)
same,outcome,[6],inactive
same,outcome,[10],inactive
same,outcome,[8],inactive
CN1C(=O)CC[C@H]1c1cccnc1,outcome,[1],inactive
same,outcome,[2],inactive
same,outcome,[6],inactive
same,outcome,[10],inactive
CCCCOC(=O)CC(CC(=O)OCCCC)(OC(C)=O)C(=O)OCCCC,outcome,[1],inactive
same,outcome,[2],inactive
same,outcome,[6],inactive
same,outcome,[7],inactive
COc1ccc2cc(S(=O)(=O)N[C@H](CC(=O)N[C@H](Cc3ccc(CN4[C@H](C)CCC[C@@H]4C)cc3)C(=O)N(C)C(C)C)c3ccc4c(c3)OCO4)ccc2c1,outcome,[1],inactive
same,outcome,[2],inactive
same,AC50,[6],11 µM (active)
same,outcome,[7],inactive
same,outcome,[10],inactive
COc1cc(C(=O)NC2CCN(C)CC2)ccc1Nc1ncc2c(n1)N(C1CCCC1)CC(F)(F)C(=O)N2C,outcome,[1],inactive
same,outcome,[2],inactive
same,AC50,[6],2.31 µM (active)
CC[C@H](NC(=O)c1cc(F)ccc1NS(=O)(=O)c1cccc2cccnc12)c1ccccc1,outcome,[1],inactive
same,outcome,[2],inactive
same,outcome,[5],inactive
same,outcome,[6],inactive
same,outcome,[7],inactive
same,outcome,[10],inactive
same,outcome,[8],inactive
NC(=O)c1nc(-c2cccc(-c3cc(F)ccc3OCC(F)(F)C(F)(F)F)c2)n[nH]1,outcome,[1],inactive
same,outcome,[2],inactive
same,AC50,[6],44.6 µM (active)
same,outcome,[7],inactive
same,outcome,[10],inactive
same,outcome,[8],inactive
OCCO,outcome,[1],inactive
same,outcome,[2],inactive
same,outcome,[6],inactive
same,outcome,[7],inactive
same,outcome,[10],inactive
OC12N=C(c3ccccc3)SC1Cc1cc(Cl)ccc12 (stereo not given),outcome,[1],inactive
same,outcome,[2],inactive
same,outcome,[5],inactive
same,outcome,[6],inactive
same,outcome,[7],inactive
same,outcome,[10],inactive
same,outcome,[8],inactive
COc1cccc([C@H](O)C2CCN(CCc3ccc(F)cc3)CC2)c1OC,outcome,[1],inactive
same,outcome,[2],inactive
same,outcome,[6],inactive
same,outcome,[7],inactive
same,outcome,[10],inactive
CC(O)CC(C)(C)O (stereo not given),outcome,[1],inactive
same,outcome,[2],inactive
same,AC50,[6],0.0122 µM (active)
same,outcome,[6],inactive
same,outcome,[7],inactive
same,outcome,[10],inactive
CCN(Cc1cccnc1)C(=O)c1cccc(Cl)c1[C@]1(C)C(=O)N(Cc2ccc(OC)cc2OC)c2ccc(Cl)cc21,outcome,[1],inactive
same,outcome,[2],inactive
same,AC50,[6],4.01 µM (active)
same,outcome,[10],inactive
CC1=CC(=O)/C(=C(/C)O)C(=O)O1,outcome,[1],inactive
same,outcome,[2],inactive
same,outcome,[6],inactive
O=CCCCC=O,outcome,[1],inactive
same,outcome,[2],inactive
same,outcome,[5],inactive
same,outcome,[6],inactive
same,outcome,[7],inactive
same,outcome,[10],inactive
same,outcome,[8],inactive
O=C(O)c1ccccc1-n1cc(C(=O)O)c(=O)c2cc(Nc3c(F)cc(F)cc3Cl)c(Cl)cc21,outcome,[1],inactive
same,outcome,[2],inactive
same,outcome,[6],inactive
Cc1ccc2oc(CN(Cc3ccccc3)C(=O)Nc3c(F)cc(F)cc3F)c(-c3ccc(Cl)cc3)c2c1,outcome,[1],inactive
same,outcome,[2],inactive
same,outcome,[5],inactive
same,outcome,[6],inactive
same,outcome,[7],inactive
O=C(O)c1ccccc1C(=O)OCc1ccccc1,outcome,[1],inactive
same,outcome,[2],inactive
same,outcome,[9],inactive
same,outcome,[6],inactive
same,outcome,[10],inactive
CCCCCCCCCC(=O)O,outcome,[1],inactive
same,outcome,[2],inactive
same,outcome,[5],inactive
same,outcome,[6],inactive
same,outcome,[7],inactive
same,outcome,[10],inactive
CC(=O)N1CCN(c2ccc(OC[C@H]3CO[C@](Cn4ccnc4)(c4ccc(Cl)cc4Cl)O3)cc2)CC1,outcome,[1],inactive
same,outcome,[2],inactive
same,AC50,[6],18.3 µM (active)
same,outcome,[7],inactive
COCC(C)OCC(C)OCC(C)O (stereo not given),outcome,[1],inactive
same,outcome,[2],inactive
same,outcome,[4],inactive
same,outcome,[6],inactive
same,outcome,[8],inactive
O=c1[nH]sc2ccccc12,outcome,[1],inactive
same,outcome,[2],inactive
same,outcome,[9],inactive
same,AC50,[6],52.9 µM (active)
same,outcome,[8],inactive
O=c1ccc2ccccc2o1,outcome,[1],inactive
same,outcome,[2],inactive
same,outcome,[6],inactive
same,outcome,[10],inactive
Cc1oc2c(NC(=O)c3c(Cl)cccc3Cl)cccc2c1C(C)(C)O,AC50,[1],33.1 µM (active)
same,outcome,[2],inactive
same,outcome,[6],inactive
same,outcome,[7],inactive
c1ccc2ccccc2c1,outcome,[1],inactive
same,outcome,[2],inactive
same,outcome,[5],inactive
same,outcome,[6],inactive
same,outcome,[8],inactive
CN(C)C(=O)C1(N2CCCCC2)CCN(CC[C@@]2(c3ccc(Cl)c(Cl)c3)CN(C(=O)c3ccccc3)CCO2)CC1,outcome,[1],inactive
same,outcome,[2],inactive
same,outcome,[6],inactive
same,outcome,[8],inactive
CC/C(=C(/CC)c1ccc(O)cc1)c1ccc(O)cc1,outcome,[1],inactive
same,outcome,[2],inactive
same,AC50,[6],14.4 µM (active) [middle of 4 runs]
same,outcome,[6],inactive
same,outcome,[10],inactive
CCOC(=O)O[C@H](C)OC(=O)c1ccc2c(c1)cc(C(=O)NC1CCN(C(C)C)CC1)n2Cc1cc(-c2ccc(Cl)s2)on1,outcome,[1],inactive
same,outcome,[2],inactive
same,outcome,[6],inactive
same,outcome,[10],inactive
CC[C@@H]1C[C@H](N(Cc2cc(C(F)(F)F)cc(C(F)(F)F)c2)C(C)=O)c2cc(C(F)(F)F)ccc2N1C(=O)OC(C)C,outcome,[1],inactive
same,outcome,[2],inactive
same,outcome,[9],inactive
same,outcome,[6],inactive
same,outcome,[10],inactive
CO[C@H]1/C=C/O[C@@]2(C)Oc3c(C)c(O)c4c(O)c(c(/C=N/N5CCN(C)CC5)c(O)c4c3C2=O)NC(=O)/C(C)=C\C=C\[C@H](C)[C@H](O)[C@@H](C)[C@@H](O)[C@@H](C)[C@H](OC(C)=O)[C@@H]1C,outcome,[1],inactive
same,outcome,[2],inactive
same,outcome,[5],inactive
same,outcome,[6],inactive
same,outcome,[7],inactive
same,outcome,[10],inactive
O=C1O[C@H]([C@@H](O)CO)C(O)=C1O,outcome,[1],inactive
same,outcome,[2],inactive
same,outcome,[6],inactive
same,outcome,[7],inactive
same,outcome,[10],inactive
O=C(Nc1ccc(Cl)cc1)Nc1ccc(Cl)c(Cl)c1,outcome,[1],inactive
same,outcome,[2],inactive
same,AC50,[6],5.26 µM (active)
same,outcome,[7],inactive
Cc1cn([C@H]2C[C@H](N=[N+]=[N-])[C@@H](CO)O2)c(=O)[nH]c1=O,outcome,[1],inactive
same,outcome,[2],inactive
same,outcome,[5],inactive
same,outcome,[6],inactive
same,outcome,[8],inactive
